Compound activity as filed in PubChem BioAssay.
An excerpt weighted towards active compounds, which were near 3.3% of everything screened.
Arbovirus anti: antivirals against arbovirus infection, primary screen, cell-based, full library, 10K replicate subset. arbovirus infection cell-based antiviral screen. inhibition, % at 10 µM. hit rate 0.37% among 200,000. AID 1251, 2008; in the data active means inhibition above about 30%
PERK inh: block of dimerizer-induced PERK translation repression, primary screen, PERK inhibitor project, CHO PERK-DD cells, SEAP luminescence, HTS. CHO PERK-DD fusion, SEAP luminescence translation reporter. inhibition, % at 5.6 µM. hit rate 0.17% among 220,000. AID 1416, 2008;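 active means inhibition above the mean inhibition of all tested compounds plus 3 SD, set separately per screening campaign, cut at about 2.9% in these data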;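 further: PERK kinase domain activated by AP20187 dimerizer at 100 nM; 0% = DMSO with dimerizer and 100% = rapamycin at 8.4 µM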
WT yeast gro inh: growth inhibition of WT strain, primary screen, mitochondrial fusion inhibitor project, WT and mutant strains, chemical genetic; mitochondrial fusion phenotypic screen; inhibition, % at 10 µM; hit rate 2.1% among 190,000; AID 1362, 2008; in the data active means inhibition above about 58%; tested in S. cerevisiae
ROMK mod: ROMK potassium channel modulators, primary screen, cell-based, thallium flux, MLSMR library; ATP-sensitive inward rectifier potassium channel 1 (Homo sapiens), P48048; Tet-inducible ROMK, thallium flux fluorescence; actives lie on both sides; B-score at 10 µM; hit rate 2% among 130,000;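 active means signal ratio slope over the read window, or its plate-corrected B-score, at least 3 SD from the plate mean, either direction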;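 further: B-score of the F/F0 ratio slope over 7 to 12 s after thallium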
Target sequence (P48048 whole entry, looked up): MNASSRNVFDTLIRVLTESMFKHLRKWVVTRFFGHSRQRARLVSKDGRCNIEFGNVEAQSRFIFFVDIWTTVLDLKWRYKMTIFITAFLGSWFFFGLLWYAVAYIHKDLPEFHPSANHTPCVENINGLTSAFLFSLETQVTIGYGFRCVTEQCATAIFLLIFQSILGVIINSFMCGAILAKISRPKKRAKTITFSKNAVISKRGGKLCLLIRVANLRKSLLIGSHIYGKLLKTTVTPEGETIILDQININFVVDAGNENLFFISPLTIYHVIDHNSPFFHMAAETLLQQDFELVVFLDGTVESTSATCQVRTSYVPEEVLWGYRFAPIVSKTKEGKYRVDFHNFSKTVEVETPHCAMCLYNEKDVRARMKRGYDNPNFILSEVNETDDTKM
* hit, by the source's call.

C(=N\NC1=Nc2cccc3cccc1c23)/c1ccccn1 was read as Arbovirus anti -11, PERK inh 0, WT yeast gro inh 68* and ROMK mod -0.016.
Screening CCOC(=O)c1sc(NC(=O)CSc2nncn2C)nc1C returned Arbovirus anti 7, PERK inh 1, WT yeast gro inh 8 and ROMK mod 0.21.
Screening CCc1nnc(NC(=O)/C=C/c2cccs2)s1 returned Arbovirus anti 0, PERK inh -1 and WT yeast gro inh 1.
`Cc1ccc(SCCNC(=S)Nc2cc(C)ccc2C)cc1` gave Arbovirus anti -27, PERK inh 1, WT yeast gro inh 75* and ROMK mod -0.46.
`COc1ccccc1-n1c(=O)oc2ccc(Cl)cc2c1=O` gave Arbovirus anti -12, PERK inh 1 and WT yeast gro inh 76*.
`CN1C(=O)N(S(=O)(=O)c2ccc(F)c(F)c2F)C(=O)C1(C)C` gave Arbovirus anti 7, PERK inh 1 and WT yeast gro inh 18.
O=C(CSc1ncn[nH]1)N(C1CCCCC1)C1CCCCC1 was read as Arbovirus anti 14, PERK inh -1, WT yeast gro inh 1 and ROMK mod 0.78.
FC(F)Sc1ccc(NC(=S)NCC2CCCCC2)cc1 was read as Arbovirus anti -36, PERK inh 0, WT yeast gro inh 78* and ROMK mod -1.8.
For O=C(NC(=S)Nc1cccnc1)c1cc2ccccc2o1 the results were Arbovirus anti -1, PERK inh 0, WT yeast gro inh -4 and ROMK mod 3.5*.
C=C(C)C1CC=C(C)/C(=N/NC(=O)COc2ccccc2Cl)C1 (stereo not drawn) was read as Arbovirus anti -23, PERK inh -1, WT yeast gro inh 58* and ROMK mod 0.8.
CCOc1ccccc1NC(=O)Nc1cc(S(=O)(=O)N(C)C)ccc1C was read as PERK inh -2.
Screening O=C(N/N=C/c1ccsc1)c1cc(-c2cccs2)nc2ccccc12 returned Arbovirus anti -13, PERK inh -1, WT yeast gro inh 11 and ROMK mod 1.4.
Screening Cc1ccc(-n2c(-c3ccccc3)cc(/C=N/NC(=O)CC#N)c2-c2ccccc2)cc1 returned Arbovirus anti -4, PERK inh 1, WT yeast gro inh 73* and ROMK mod 0.064.
For Oc1cccc(/C=N/N(Cc2ccccc2)c2ccccc2)c1 the results were Arbovirus anti -30, PERK inh 0, WT yeast gro inh 90* and ROMK mod 0.38.
CC(C)Oc1ccc(-c2nn(-c3ccccc3)cc2/C=c2\sc3ncnn3c2=O)cc1 was read as Arbovirus anti 34*, PERK inh 0 and WT yeast gro inh -9.
CCCn1c(SCc2cc(=O)oc3ccc4ccccc4c23)n[nH]c1=O was read as Arbovirus anti 4, PERK inh 0, WT yeast gro inh 3 and ROMK mod -2.
`Cc1ccccc1Cn1cnc2c(cnn2C(C)(C)C)c1=O` gave Arbovirus anti -3, PERK inh 0, WT yeast gro inh -4 and ROMK mod 0.34.
Screening O=C(Nc1nc2c(Br)cc(Br)cc2c(=O)s1)C1CCC1 returned PERK inh 2 and ROMK mod 1.4.
Screening Cc1ccccc1NC(=S)NCCc1ccccc1 returned Arbovirus anti 5, PERK inh 1, WT yeast gro inh 31 and ROMK mod -1.2.
Cc1nn(C)c(C)c1S(=O)(=O)N(CC(=O)N1CCc2ccccc2C1)c1ccc(C(C)C)cc1 was read as Arbovirus anti -20, PERK inh 0 and WT yeast gro inh 17.
`CC1=NOC(=O)/C1=C\c1ccc(-c2cccc(Cl)c2)o1` gave Arbovirus anti -34, PERK inh -1 and WT yeast gro inh 43.
CC(C)Cc1nc(N2CCN(C(=O)c3ccccc3)CC2)c(C#N)c2c1CCC2 was read as Arbovirus anti -42, PERK inh 0 and WT yeast gro inh 73*.
For Nc1nonc1C(=O)N/N=C/c1ccc(-c2ccc(Cl)c(C(=O)O)c2)o1 the results were Arbovirus anti 3, PERK inh 1, WT yeast gro inh -6 and ROMK mod 0.17.
`Cc1ccccc1NC(=S)N(Cc1ccccn1)Cc1ccccc1Cl` gave Arbovirus anti 11, PERK inh -1, WT yeast gro inh 69* and ROMK mod -1.3.
`COc1ccc(-n2cccc2/C=C2\C(=N)N3N=C(C(C)C)SC3=NC2=O)cc1` gave Arbovirus anti 30*, PERK inh 0, WT yeast gro inh 47 and ROMK mod -1.
N#Cc1sc2nc(C3CC3)cc(-c3ccc(Cl)cc3)c2c1N was read as Arbovirus anti 9, PERK inh -1, WT yeast gro inh 72* and ROMK mod 0.36.
For Cn1c(-c2sc3cc(C(F)(F)F)cnc3c2-c2cccs2)n[nH]c1=S the results were Arbovirus anti 10, PERK inh 1, WT yeast gro inh 65* and ROMK mod 0.16.
Screening CCOC(=O)CSc1nc2sc3c(c2c(=O)n1C1CCCCC1)CCN(C)C3 returned Arbovirus anti 9, PERK inh 0, WT yeast gro inh -6 and ROMK mod -3.5*.
`CN(C)S(=O)(=O)c1cccc(NC(=O)COC(=O)/C=C/c2ccc([N+](=O)[O-])cc2)c1` gave Arbovirus anti 2, PERK inh 1, WT yeast gro inh 3 and ROMK mod 0.26.
Cc1ccc2nc(N3C(=O)C(O)=C(C(=O)c4ccc(C)o4)C3c3cccc(O)c3)sc2c1 (stereo not drawn) was read as Arbovirus anti 76*, PERK inh 0, WT yeast gro inh 14 and ROMK mod -0.53.
Screening COc1ccc(C2C(C(=O)c3ccco3)=C(O)C(=O)N2CCc2ccccc2)cc1OC (stereo not drawn) returned Arbovirus anti 2, PERK inh 1, WT yeast gro inh 6 and ROMK mod -0.13.
Screening COc1ccccc1N(Cc1ccccc1)S(=O)(=O)c1cccc(C(=O)Nc2ccc(C(C)=O)cc2)c1 returned Arbovirus anti -5, PERK inh 0, WT yeast gro inh -9 and ROMK mod 1.1.
Cc1cc(C)n(CC(O)Cn2c3ccc(Br)cc3c3cc(Br)ccc32)c(=O)n1 (stereo not drawn) was read as Arbovirus anti -35, PERK inh 0, WT yeast gro inh 91* and ROMK mod 0.54.
For Oc1ccccc1/C=N/Nc1cc(N2CCCC2)nc(N2CCCC2)n1 the results were Arbovirus anti 16, PERK inh -1 and WT yeast gro inh 74*.
For CCCCc1ccc(NC(=S)NCc2ccc(OC)cc2)cc1 the results were Arbovirus anti -5, PERK inh 1, WT yeast gro inh 72* and ROMK mod 0.044.
COc1ccc(OCCOCCOc2ccc(C)cc2[N+](=O)[O-])cc1 was read as Arbovirus anti -1, PERK inh 0, WT yeast gro inh 26 and ROMK mod -0.15.
